Screening results as filed in PubChem.
Rows were chosen to be rich in hits. Some 12% of all compounds tested hit in one or more screens of this group.
Sm TGR block: inhibitors of Schistosoma mansoni thioredoxin glutathione reductase; AID 485364; purified TGR, DTNB reduction, TNB absorbance 405 nm; Q962Y6; Potency, µM (doses to about 114 µM), inactives show top-dose activity change, negative = inhibition, actives largely listed as inhibitors; 360,000 compounds, 3% hits; note: % is set by controls: 0 for no effect and ±100 for the full control effect; nearly all actives have a fitted effect of over 60% in size
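Kinetic colorimetric format: TGR-catalysed, NADPH-driven DTNB reduction monitored via TNB absorbance. Enzyme dispensed at 20 nM; compound exposure 15 min at room temperature before reaction start.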
SARS PLP yeast: SARS-CoV PLP inhibition in yeast. S. cerevisiae expressing SARS-CoV PLpro, growth rescue. Potency, µM (highest dose often 32.9 µM), without a hit: top-dose activity, positive = growth rescue, usual class: activators. 330,000 compounds, 0.19% hits. AID 485353; calls by dose curve; note: 0% is about no effect; nearly all actives have a fitted effect of over 55% in size
AmpC no deterg: AmpC beta-lactamase inhibition without detergent; P00811; AmpC nitrocefin hydrolysis, absorbance 480 nm, 0.0001% Triton; 330,000 compounds, 0.52% hits; Potency, µM (highest dose often 57.1 µM), for the others: top-dose activity change, negative = inhibition, actives largely listed as inhibitors;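 note: plate controls were no compound for no effect and no enzyme for full effect; nearly all actives have a fitted effect of over 20% in size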
Target sequence (P00811 whole entry, looked up): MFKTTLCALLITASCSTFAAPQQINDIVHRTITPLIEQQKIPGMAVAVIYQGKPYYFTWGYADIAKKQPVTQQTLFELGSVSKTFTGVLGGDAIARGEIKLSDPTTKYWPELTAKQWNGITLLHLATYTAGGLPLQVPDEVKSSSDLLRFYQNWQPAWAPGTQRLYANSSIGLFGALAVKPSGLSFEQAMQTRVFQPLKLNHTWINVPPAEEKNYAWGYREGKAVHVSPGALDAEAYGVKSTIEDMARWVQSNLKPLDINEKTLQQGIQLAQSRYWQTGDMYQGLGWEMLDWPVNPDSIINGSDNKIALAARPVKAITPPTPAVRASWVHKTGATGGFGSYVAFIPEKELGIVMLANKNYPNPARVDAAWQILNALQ
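AmpC (5.3 nM in the dispensed reagent) in 20 mM phosphate pH 7.0 with 0.01% (detergent screen) or 0.0001% Triton X-100 was preincubated with compounds for 15 min at room temperature. Nitrocefin was then added from an 800 uM solution, and hydrolysis was followed at 480 nm.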
AmpC inh detg: inhibitors of E. coli AmpC beta-lactamase with detergent; AmpC hydrolysis of nitrocefin, absorbance 480 nm, 0.01% Triton; 370,000 compounds, 0.041% hits; Potency, µM (series often up to 114 µM), without a hit: at the highest dose activity change, negative = inhibition, actives largely listed as inhibitors; AID 485294;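 note: 0% = no-compound wells and -100% = no-enzyme wells; nearly all actives have a fitted effect of over 25% in size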
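AmpC (5.3 nM in the dispensed reagent) in 20 mM phosphate pH 7.0 with 0.01% (detergent screen) or 0.0001% Triton X-100 was preincubated with compounds for 15 min at room temperature. Nitrocefin was then added from an 800 uM solution, and hydrolysis was followed at 480 nm.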
Pf growth 96h: inhibits malaria parasite growth, 96 h; P. falciparum luciferase reporter growth, 96 h; Potency, µM (series often up to 28.7 µM), inactives show top-dose activity change, negative = inhibition, hits mostly inhibitors; 320,000 compounds, 6.9% hits; AID 504834; note: % is set by controls: 0 for no effect and ±100 for the full control effect
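Two-generation exposure (96 h) targets delayed-death phenotype. Reporter parasites carrying integrated firefly luciferase, in red cells at 2% hematocrit and 0.05% parasitemia final, kept at 37 C, 5% CO2; luminescence loss indicates inhibition.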
Pf growth 48h: inhibits P. falciparum growth in the first generation, 48 h; Potency, µM (doses to about 28.7 µM), inactives show at the highest dose activity change, negative = inhibition, usual class: inhibitors; P. falciparum luciferase growth in erythrocytes, 48 h; 310,000 compounds, 5.9% hits; note: % is set by controls: 0 for no effect and ±100 for the full control effect
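A one-generation exposure of luciferase-tagged malaria parasites in RPMI 1640/Albumax erythrocyte culture, 37 C and 5% CO2. Inhibition is inferred from decreased luminescence after adding detection reagent.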
Numbers without * were called inactive; ? = inconclusive; / = not tested or not shown; [ ] = dose if it differs, or a comment. Unless noted, calls come from the whole dose curve; as a rule, active = well fitted curve in the direction sought with a large enough effect; inconclusive = small, poorly fitted or top-dose-only effect, or another doubt; inactive = no such curve, though single readings can be large; an effect the other way counts as inactive or inconclusive. Potency is the fitted concentration of half-maximal effect.

SMILES	Sm TGR block	SARS PLP yeast	AmpC no deterg	AmpC inh detg	Pf growth 96h	Pf growth 48h
C1=C(c2ccccc2)CCNC1	1%	1%	-2%	-4%	22%	6%
Cc1ccc(C(=O)CSC2=C(C#N)C(c3ccco3)C3=C(CCCC3=O)N2)cc1 (stereo not given)	?	-2%	?	?	-24%	?
COc1ccc(OC)c(S(=O)(=O)ON2C(=O)c3ccccc3C2=O)c1	0.63µM*	-2%	?	40µM*	2.9µM*	42%
COc1cc2c(cc1OC)C1O[C@](CCCCN3C(=O)c4ccccc4C3=O)(C2)OC2=C1C(=O)c1ccccc1C2=O	4µM*	1%[6.58 µM]	-21%[11.4 µM]	?	0.34µM*	?
O=C1c2ccccc2NC(c2cccc(F)c2)N1Cc1ccco1 (stereo not given)	?	-2%	-19%	0%	?	-18%
CCOc1ccccc1N1CCN(C(=O)NCc2ccc(Cl)cc2)CC1	-9%	-3%	104%	?	5%	-16%
OCCC1CN(Cc2cccn2-c2ncccn2)CCN1CCc1ccccc1 (stereo not given)	-7%	1%	-11%	3%	0%	-25%
O=C(O)CCc1ccc(-c2cccs2)n1NC(=O)c1ccc(Cl)cc1Cl	0%	9%	-11%	-4%	9%	/
COc1ccc(-c2cc(C(F)(F)F)nc(N3CCOCC3)n2)cc1OC	6%	-2%	7%	-1%	?	?
CCOc1ccc(/C=C/c2nc(C#N)c(N3CCCCC3)o2)cc1	5%	/	/	16%	/	/
COc1ccc(C(=O)NCc2nnc(SCC(=O)N3CCCCC3)o2)cc1OC	1%	6%	-4%	6%	3.3µM*	/
Cn1nnc(NC(=S)NC(=O)c2cccs2)n1	?	10%	-44%	0%	0%	-11%
COc1ccccc1-c1sc2cc3c(cc2c1C#CCO)OCO3	-34%	1%	-32%	0%	?	?
CN(C)S(=O)(=O)c1cc(NC(=O)c2cc(=O)c3ccccc3o2)ccc1Cl	4%	-1%	-35%	-9%	?	10µM*
O=C(Nc1ccnn1C1CCN(C/C=C/c2ccccc2)CC1)C1CCCC1	-6%	1%	61%	2%	?	13µM*
O=[N+]([O-])c1c(Nc2ccccc2O)cc(Cl)c2nonc12	0.63µM*	-16%	32µM*	-17%	2%	12µM*
CN(C)c1ccc(C2/C(=C(/O)c3ccc(Br)cc3)C(=O)C(=O)N2C)cc1 (stereo not given)	72%	-1%	-8%	-3%	5.9µM*	/
CCn1c(SCC(=O)NCc2ccco2)nnc1-c1cccs1	10µM*	2%	8%	-3%	/	4%
CCOC(=O)C[N+](C)(C)CCOC1CC2CCC1(C)C2(C)C (stereo not given)	/	0%	40%	5%	0%	2.1µM*
COc1ccccc1CNCC(=O)Nc1cc(S(=O)(=O)N2CCCCCC2)ccc1Cl	0%	-2%	2%	8%	?	9.3µM*
COc1cc(OC)cc(C(=O)N[C@H](C(=O)Nc2nc(-c3ccc(F)c(F)c3)cs2)C(C)C)c1	-13%	-1%	-28%	-5%	-50%[5.75 µM]	13µM*
O=C(Cn1c2ccc(F)cc2c2nc3n(c(=O)c21)CCS3)Nc1ccccc1F	0%	0%	-25%	2%	8%	8%
